This is a sample that favours compounds with a hit; in the whole collection about 19% have one here.
KB-3-1 cytotox: KB-3-1 parental cell cytotoxicity | KB-3-1 viability, CellTiter-Glo ATP luminescence, 72 h | Potency, µM (top dose mostly 46.1 µM), hits mostly cytotoxic | actives 1.4% (n = 400,000); further: nearly all actives have a fitted effect of over 60% in size
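Viability of parental KB-3-1 cells, measured by CellTiter-Glo luminescence, followed a 72 h incubation at 37 °C with pinned compounds in phenol-red-free DMEM containing 10% FBS.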
KB-V1 MDR tox: kills drug-selected multidrug resistant KB-V1 cells. KB-V1 MDR cells viability, CellTiter-Glo, 72 h. Potency, µM (titrated, usually from 46.1 µM), most hits filed as cytotoxic. actives 3.4% (n = 400,000); further: nearly all actives have a fitted effect of over 60% in size
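Drug-selected KB-V1 cells, grown in DMEM lacking phenol red with 10% FBS, receive compound titrations; after three days at 37 degrees C, surviving cell ATP is quantified by CellTiter-Glo luminescence and responses normalized and curve-fitted.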
HT1080 IDH1KD tx: kills HT-1080 cells with IDH1 knockdown; HT-1080 IDH1 knockdown viability, ATP luminescence, 48 h; Potency, µM (doses to about 46.1 µM), inactives show top-dose activity, negative = toxicity, hits mostly cytotoxic; actives 2% (n = 360,000); AID 686971;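 further: 0% = DMSO wells and -100% = cell-free medium wells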
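Using the IDH1-knockdown HT-1080 line run in the same batch and compound series as the NT line, viability after 48 h at 37 °C was determined by CellTiter-Glo luminescence and expressed as % activity.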
DT40 TDP1 no CPT: qHTS for Inhibitors of human tyrosyl-DNA phosphodiesterase 1 (TDP1): qHTS in cells in absence of CPT. DT40 Tdp1-/- hTDP1 cells, no CPT, ATP luminescence, 48 h. Potency, µM (doses to about 46.2 µM), inactives show at the highest dose activity change, negative = growth inhibition, actives largely listed as inhibitors. actives 15% (n = 420,000); further: nearly all actives have a fitted effect of over 55% in size
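Growth of hTDP1-complemented DT40 Tdp1-knockout cells is measured by ATP luminescence after at least 48 hr compound exposure at 37 °C, with DMSO substituting for the 20 nM CPT used in the parallel screen.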
DT40 TDP1 CPT: growth inhibition of DT40 Tdp1-/-;hTDP1 cells with camptothecin (screen for TDP1 inhibitors); chicken DT40 Tdp1-/-;hTDP1 cells + 20 nM CPT, ATP luminescence, 48 h; Potency, µM (highest dose often 46.2 µM), for the others: at the highest dose activity change, negative = growth inhibition, hits mostly inhibitors; actives 12% (n = 420,000); further: nearly all actives have a fitted effect of over 55% in size
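Chicken DT40 Tdp1-/- cells stably complemented with human TDP1 were seeded at 400 cells/well in medium containing 20 nM camptothecin, exposed to pin-transferred compounds, and grown at 37 °C for at least 48 hr. Viability was read as ATP luminescence.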
HT1080NT lethal: kills 2HG-producing HT-1080-NT fibrosarcoma cells. HT-1080-NT fibrosarcoma viability, CellTiter-Glo ATP luminescence, 48 h. Potency, µM (doses to about 46.1 µM), without a hit: at the top dose activity, negative = less viability, most hits filed as cytotoxic. actives 1.6% (n = 360,000). AID 686970;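 further: NT is the 2HG producing partner of a matched IDH1 knockdown line; 0% = DMSO-treated cells and -100% = media-only wells without cells; nearly all actives have a fitted effect of over 55% in size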
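Fibrosarcoma NT cells, 750 per well in 5% FBS RPMI, were exposed to compound for 48 hours. Viability: CellTiter-Glo luminescence.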
* hit, by the source's call; i = inactive; ? = inconclusive; . = not tested or not shown; ! = not confirmed by another sample; [ ] = remark or other dose. The call rests on the fitted dose curve; in most records, active means well fitted curve in the direction sought with a large enough effect; inconclusive means small, poorly fitted or top-dose-only effect, or another doubt; inactive means no such curve, though single readings can be large; an effect the other way counts as inactive or inconclusive. Unless noted, on the % scale 0 is the no-effect control and ±100 the full control effect; potency means the concentration at half of the fitted maximal effect.

SMILES	KB-3-1 cytotox	KB-V1 MDR tox	HT1080 IDH1KD tx	DT40 TDP1 no CPT	DT40 TDP1 CPT	HT1080NT lethal
COc1cccc(C2CN(c3ccc(F)cc3F)N=C2c2cccs2)c1OC (stereo not drawn)	i	i	-3%	?	16µM*	-12%
CC(=O)OC1CCC2(C)C3CC(=O)C4(C)C(CC5OC6(CCC(C)CO6)C(C)C54)C3CC[C@H]2C1 (stereo partly drawn)	.	.	.	0%	3%	.
CCC(C)Sc1cc(-c2nc3ccc(Cl)cn3c2NC2CCCCC2)ccc1OC (stereo not drawn)	?	10µM*!	2%	15µM*	16µM*	-9%
CCCN(Cc1cc2cc(C)ccc2[nH]c1=O)C(=O)c1cccc(OC)c1	16µM*	7.3µM*	-14%	?	?	-13%
COc1ccc(-c2cc(CCC(=O)N3CCN(c4cc(C)ccc4C)CC3)[nH]n2)cc1	i	i	-5%	23µM*	?	-4%
CC1=C(C(=O)N(C)C)CC(CC(=O)NCC2CCCCC2)C(=O)N1Cc1ccc(F)cc1 (stereo not drawn)	i	i	24%	?	?	16%
O=c1cccc(-c2cccc3ccccc23)o1	i	i	14%	?	-6%	23%
CC(=O)c1ccc(N2CCN(CC(O)COC(c3ccccc3)c3ccccc3)CC2)cc1 (stereo not drawn)	i	i	?	?	?	?
O=C(C[n+]1ccccc1)N/N=C/c1cc(Br)ccc1O	i	i	-8%	-22%	8%	-13%
COc1ccc(-c2oc3cc(O)c(OC)c(O)c3c(=O)c2OC)cc1O	0.82µM*	0.65µM*	0.58µM*	0.92µM*	0.92µM*	0.41µM*
Cc1ccc(C(C(=O)NC2CCCCC2)N(C(=O)Cc2c[nH]c3ccccc23)c2ccccc2C)o1 (stereo not drawn)	?	?	23µM*	21µM*	26µM*	15µM*
CCCC1(c2ccccc2)NC(=O)N(CC(=O)Nc2cc(C)ccc2OC)C1=O (stereo not drawn)	i	i	-9%	-28%	4%	-14%
OCCN(CC(O)Cn1ccc2ccccc21)CC(O)Cn1ccc2ccccc21 (stereo not drawn)	i	15µM*	-16%	?	-6%	-3%
CCC(CC)c1nnc(NC(=O)Cc2c[nH]c3ccccc23)s1	i	i	-5%	23µM*	26µM*	-18%
Cc1onc(-c2ccccc2)c1C(=O)NC1CCCCC1C (stereo not drawn)	i	i	14%	-14%	?	13%
CCOc1ccc(CCNC(=O)c2cn(CC)c3ccc(S(=O)(=O)N4CCc5ccccc5C4)cc3c2=O)cc1OCC	i	i	.	12µM*	18µM*	.
CCc1cc2cc3c(cc2nc1SCC(=O)N1CCN(C(=O)c2ccco2)CC1)OCO3	i	?	-14%	?	?	-7%
COc1cccc2cc(-c3nc4sc(C(=O)Nc5ccc(F)cc5F)c(C)c4c(=O)[nH]3)c(=O)oc12	i	i	.	-7%	-13%	.
COc1cccc(-c2cc(NC=O)c3ncc(-c4cc(OC)c(OC)c(OC)c4)n3c2)c1	1µM*	2.1µM*	?	0.58µM*	0.52µM*	?
CCOC(=O)CC(=O)CSc1nc(CC)c(C)cc1C#N	i	i	7%	13µM*	?	12%
CC1CCc2nn(CC(=O)NCCCN3CCCC3=O)cc2C1 (stereo not drawn)	i	i	5%	-2%	10%	10%
Cc1ccc2cc(C#N)c(SCC(=O)N3CCCc4ccccc43)nc2c1	i	i	17%	-4%	13%	13%
CCOc1ccc(/C=N/O)cc1	i	i	5%	1%	4%	8%
C=CCOc1ccc(/C=N/NC(=O)C(=O)Nc2ccccn2)cc1OC	i	i	6%	?	-9%	0%
O=C1c2cc(F)ccc2OC2(CCNCC2)C12CC(c1ccccc1)=NO2 (stereo not drawn)	?	i	-2%	?	15µM*	4%
SMILES	KB-3-1 cytotox	KB-V1 MDR tox	HT1080 IDH1KD tx	DT40 TDP1 no CPT	DT40 TDP1 CPT	HT1080NT lethal
Cc1noc(/C=C/N(C)C)c1S(=O)(=O)N1CCCC(C(=O)NCCC2=CCCCC2)C1 (stereo not drawn)	i	i	-1%	16µM*	21µM*	-4%
COc1ccccc1CN(C)C(=O)c1ccc(COc2ccccc2)cc1	i	i	-18%	?	16µM*	-8%
Cc1ccccc1CC(=O)Nc1ccc2c(c1)c(=O)n(C)n2-c1cccs1	?	i	-28%	3.3µM*	?	?
COc1ccc(N/N=C(\C#N)C(N)=O)cc1	i	i	-6%	-1%	11%	-24%
CN(CC1CCCO1)S(=O)(=O)c1ccc(C(=O)Nc2nccs2)cc1 (stereo not drawn)	i	18µM*	-12%	?	-26%	17%
CCC(=O)NC(c1ccc(C)cc1)c1cc([N+](=O)[O-])c2cccnc2c1O (stereo not drawn)	?	i	13µM*	21µM*	?	16µM*
CC(C)CCNC(=O)c1ccc(NC(=O)N2CCCCc3ccccc32)cc1	i	?	.	4%	5%	.
Cc1cccc(/C=C\c2ccccc2)n1	.	.	.	-72%	?	.
CC(Nc1nc(-c2cccnc2)nc2ccccc12)c1ccccc1 (stereo not drawn)	i	i	-17%	?	?	-20%
CCOc1ccc(C(c2c(O)cc(C)n(CCOC)c2=O)N2CCN(c3ccccc3F)CC2)cc1 (stereo not drawn)	i	i	.	-30%	-18%	.
O=C(Oc1c(Br)cc([N+](=O)[O-])cc1Br)c1cccnc1	i	?	?	?	18µM*	?
CC12CC3(C)CC(C)(C1)CC(C(=O)NC1=NCCS1)(C2)C3	i	i	3%	?	23µM*	-2%
COc1cc(C(CCN2CCCC(C)C2)c2c(OC)cc(OC)c3c(-c4ccccc4)cc(=O)oc23)cc(OC)c1OC (stereo not drawn)	?	i	?	18µM*	?	18µM*
C[C@H](CO)N1C[C@H](C)[C@@H](CN(C)S(=O)(=O)c2ccccc2)Oc2ccc(NC(=O)C3CCCCC3)cc2C1=O	i	i	5%	?	?	-3%
COc1cccc(CNC(=O)c2ccc(CSc3nc4ccncc4n3Cc3cccc(C)c3)cc2)c1	i	?	.	16µM*	21µM*	.
